Screening results as filed in PubChem BioAssay.
BH1578 lux ind: quorum light induction in luxS cqsA deficient V. cholerae; 350,000 tested, 0.16% active; AID 588436; activation, % at 18.7 µM; V. cholerae BH1578 lux reporter, luminescence, 6 h; in the data active = activation mostly above about 9.7%, no sharp cut-off
Mtb hypoxia rep: Mtb hypoxia fluorescent reporter inhibition; AID 1159583; M. tuberculosis hypoxia-regulated fluorescent reporter, fluorescence; 300,000 tested, 0.1% active; fluorescence inhibition, % (no concentration beside the values); in the data active = fluorescence inhibition mostly above about 23%, no sharp cut-off; inactive = mostly below about 17%
MazF activator: MazEF (E. coli) toxin RNase activation | P0AE70 | FAM/BHQ RNA-DNA oligo cleavage fluorescence, 5 h | activation, % at 20 µM | AID 504720 | 350,000 tested, 0.32% active; in the data active = activation above about 50%
Target sequence (P0AE70 whole entry, looked up): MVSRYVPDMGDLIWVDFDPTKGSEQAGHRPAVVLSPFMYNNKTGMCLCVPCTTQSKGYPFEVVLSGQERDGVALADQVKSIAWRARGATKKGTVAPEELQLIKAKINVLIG
SSB-PriA inh: blocks PriA binding to SSB C-terminal tail | AlphaScreen SSBct-PriA binding, biotinylated peptide | inhibition, % at 33 µM | 430,000 tested, 0.6% active | AID 1272365; in the data active = inhibition mostly above about 37%, no sharp cut-off; inactive = mostly below about 20%;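 note: plate controls were negative control peptide for no effect and reference peptide for full effect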
The depositor's hits bear a star; i = inactive; x = not tested or not shown; + = active, no number; ! = a repeat was not active. Most compounds without a hit are left out; they make up all but 0.94% or so of the library.

SMILES	BH1578 lux ind	Mtb hypoxia rep	MazF activator	SSB-PriA inh
CN(CC(=O)Nc1ccc(OC(F)(F)F)cc1)C(=O)/C=C/c1ccco1	-1	6	-3	-9
CCN(CC)c1ccc(C=NNC(=O)CN2CCCc3ccccc32)cc1	x	3	x	50*
S=c1[nH]nc(-c2ccccn2)n1/N=C/c1ccco1	-1	x	4	x
Oc1c(Cl)ccc2cccnc12	x	x	x	82*
Cc1cc(C)n(-c2nc3ccccc3c3nc(C)nn23)n1	0	-5	-13	104*
Cc1cccc(NC(=O)c2ccc(NCCc3ccccc3)c([N+](=O)[O-])c2)c1	2	3	575*	-1
O=C(CN1CCCc2ccccc21)N/N=C\C=C/c1ccccc1	x	x	x	39*
O=C(CSC1=NCCS1)Nc1nccs1	x	x	x	5
COC(=O)N1CCC(CNC(=O)Nc2c(F)cccc2F)CC1	x	x	x	-2
Cc1ccc(S(=O)(=O)Nc2cc(Cl)c(O)c3ncccc23)cc1	0	x	-15	45*
CCc1ccc(C(C)=NNC(=O)c2ccc(-n3cnnn3)cc2)cc1	x	19*	x	-4
Cc1ccccc1C=Nn1c(-c2ccccn2)n[nH]c1=S	x	16	x	59*
Cc1c([N+](=O)[O-])cc(S(=O)(=O)NCCOc2cccc(C(F)(F)F)c2)cc1[N+](=O)[O-]	x	x	x	39*
O=C(Nc1ccc(Nc2ccccc2)cc1)c1ccc(Cl)c([N+](=O)[O-])c1	2	9	78*	52*
COc1ccc(CCNC(=O)c2scc(-c3ccc(F)cc3)c2-n2cccc2)cc1OC	x	x	x	4
N=C(N)Sc1c(-c2ccccc2)[nH]c2ccccc12	x	x	x	37*
CN=C1SCC(O)(c2cccc([N+](=O)[O-])c2)N1C (stereo not drawn)	x	x	x	-5
CNS(=O)(=O)c1ccc(NC(=O)Cc2cccs2)cc1	x	x	x	45*!
CCOC(=O)C1=C(C)NC2=C(C(=O)c3ccccc32)C1c1cccc2ccccc12 (stereo not drawn)	-1	8	2	-1
COC(=O)c1ccc(NC(=O)Cn2nc(-c3ccncc3)nc2SCC(=O)Nc2nccs2)cc1	1	-12	56*	0
CN(CC(=O)Nc1ccc(F)cc1)C(=O)COC(=O)CNC(=O)c1sc2ccccc2c1Cl	-4	x	70*	-8
CCn1nnnc1NC(=O)c1cccc(OC)c1	0	-2	-18	2
CCOc1cc(-c2ccc(N)c(OCC)c2)ccc1N	i	x	-32	70*
COc1ccc(N2CCN(/C=C(\C#N)c3nc4ccccc4s3)CC2)cc1	x	x	x	21
COc1ccc(S(=O)(=O)N2CCCC2C(=O)N=c2sc3cc(F)ccc3n2C)cc1 (stereo not drawn)	x	x	x	2
SMILES	BH1578 lux ind	Mtb hypoxia rep	MazF activator	SSB-PriA inh
CCOC(=O)c1ccc(NC(=O)CC2SC(=NN=Cc3c[nH]c4ccccc34)NC2=O)cc1 (stereo not drawn)	x	x	x	-3
COc1ccc2nc3ccccc3nc2c1N	i	14	16	48*
c1cncc(CNc2nc3ccccc3s2)c1	x	x	x	5
C/C(CC(C)C)=N\NS(=O)(=O)c1ccc(C)c([N+](=O)[O-])c1	0	x	68*	x
O=C(NN=Cc1ccco1)c1cnccn1	x	13	x	10
Cn1nc(C2CCN(C(=O)c3cc(-c4cccs4)[nH]n3)CC2)n(C2CC2)c1=O	x	x	x	-6
COc1cc(OC)c2c(-c3ccccc3)cc(=O)oc2c1C(CCN1CCCCC1)c1ccc(N(C)C)cc1 (stereo not drawn)	-5	-4	6	74*
Oc1cccc2c(NC(=S)Nc3ccc(OC(F)F)cc3)cccc12	i	1	12	54*
O=C(NCc1ccc2c(c1)OCO2)C(=O)NCc1ccc(C(=O)c2ccsc2)s1	x	x	x	-21
O=[N+]([O-])c1nn(-c2ccc3c(c2)OCCO3)n(O)c1=NC1CCCCCC1	i	14	-6	55*
C=CCn1c(O)c(CN2CCN(Cc3ccccc3)CC2)c(C)c(C#N)c1=O	17*	3	-4	-2
O=C(Nc1ccc2c(c1)OCO2)c1ccc(=O)n(Cc2cccc(F)c2)n1	x	x	x	17*
CCOC(=O)c1nc(Nc2ccc(Nc3ccccc3)cc2)c2ccccc2n1	x	4	-1	47*
C[C@H](NC(=O)c1ccccc1)C(=O)Nc1nc(-c2ccccn2)cs1	3	-4	-21	62*
COc1ccc(NC(=O)c2sc3nc(-c4cccnc4)ccc3c2N)cc1OC	i	13	+	7
Cc1ccc(Sc2ncccc2[N+](=O)[O-])cc1	i	9	1	36
O=[N+]([O-])c1ccc(Sc2cccc3cccnc23)c2cccnc12	-1	4	8	28
CCCN=C(N)C(C(=O)OCC)=C(O)c1ccc(OC)cc1	x	x	x	-10
CCOC(=O)c1nn(-c2ccc(C(C)C)cc2)c(=O)c2c(NC(=O)c3cn(C)nc3OC)scc12	x	x	x	-10
Cc1c(NC(=O)c2ccccc2)cccc1[N+](=O)[O-]	-1	5	4	-13
O=C(CSc1nnc(-c2ccco2)o1)NCCc1ccccc1	i	38*	1	-6
CCNC(=O)c1nc(C(=O)NCc2ccc(F)c(Cl)c2)cs1	x	x	x	-22
CCC(C)C(N)C(=O)NC(CCC(=O)OCc1ccccc1)C(N)=O (stereo not drawn)	x	5	68*	-10
Cc1ccccc1C(=O)Nc1ccc(-c2ccc3nnc(-c4ccccn4)n3n2)cc1	x	x	x	70*
CC(O)=C(N=Nc1cc(C)ccc1O)C(N)=O	x	x	x	-13
SMILES	BH1578 lux ind	Mtb hypoxia rep	MazF activator	SSB-PriA inh
O=C(Nc1ccc(C(F)(F)F)cc1)N1CCCN(CCn2cccn2)CC1	x	x	x	-20
CCN(CC)c1ccc(N2C(=O)/C(=C/c3ccccc3[N+](=O)[O-])SC2=S)cc1	x	x	x	15
Cn1nc(-c2ccc(C(=O)Nc3cccc(Cl)c3)cc2)c2ccccc2c1=O	0	-2	101*	-4
O=C(CCc1ccc(Oc2cc([N+](=O)[O-])cc([N+](=O)[O-])c2)cc1)N1CCCCCC1	i	-5	-6	39*
Cc1cccc(OCC(=O)Nc2c(C(=O)c3ccc4c(c3)OCO4)oc3ccccc23)c1	x	x	x	0
OC(CN1CCc2ccccc2C1)CN1c2ccccc2Sc2ccccc21 (stereo not drawn)	x	x	x	54*
CN(C)c1ccc(-c2nnc3sc(-c4ccccn4)nn23)cc1	x	x	x	74*
